Results as given in PubChem BioAssay.
Unmarked numbers belong to inactive results. Calls of active or inactive are those of the source. Rule as the data show it, unless noted: active = inhibition above about 42%; inactive = the rest.

Tested on: not listed separately
Assay: StAR promoter reporter inhibitors, counter-screen for LRH-1 inverse agonist project, cell-based, luminescence, high throughput (AID 651611; in the data active = inhibition above about 28%)
Details: StAR promoter luciferase reporter counterscreen, at 3.6 µM, hits give high values
With `Cc1ccc(S(=O)(=O)NCc2ccncc2)c(C)c1C` the inhibition was 17.9%.
With `Nc1nc(-c2ccccc2)c(CCCOc2ccc(NC(=O)CBr)cc2)c(=O)[nH]1` the inhibition was 15.7%.
`O=[N+]([O-])c1ccc(Sc2nnnn2-c2ccccc2)c(Cl)c1` gave an inhibition of 5.41%.
`COc1ccnc(Oc2ccccc2)c1C(=O)N/C=N/OCc1ccccc1F` gave an inhibition of 12.8%.
`CCC(c1nnnn1-c1c(C)cccc1C)N1CCN(c2ccc(C(F)(F)F)cc2[N+](=O)[O-])CC1` (stereo not given) showed an inhibition of 7.27%.
`CCC(=O)Nc1nnc(SCC(=O)NCCc2ccc(OC)c(OC)c2)s1` gave an inhibition of 12.9%.
`COc1ccc(-c2cc3ccccc3oc2=O)cc1NC(=O)c1ccc([N+](=O)[O-])o1` showed an inhibition of -51.4%.
`CCc1cc(=O)oc2c(C)c(OCC(=O)NCCCN3CCOCC3)ccc12` showed an inhibition of 3.94%.
With `CCCc1cc(=O)oc2cc(C)cc(OCC(=O)Nc3ccccn3)c12` the inhibition was 2.99%.
For `NC(=O)c1oc2ccccc2c1NC(=O)c1ccc([N+](=O)[O-])o1`, the inhibition was 23.2%.
Compound `CCOC(=O)N1CCN(C(=O)CCl)CC1` has an inhibition of 11%.
Compound `CN(C)c1ccc(C=c2c3ccccc3n3c2cc(-c2ccc(Cl)cc2)[n+]3C)cc1` has an inhibition of 5.51%.
For `COc1ccc(NC(=O)CSc2ncnc3c2cnn3Cc2ccccc2)cc1`, the inhibition was 16.1%.
For `COc1cc(C2c3cc4c(cc3OC(NNC(N)=S)C2C)OCO4)cc(OC)c1OC` (stereo not given), the inhibition was 49.2% (active).
For `CC(=O)Nc1cc(-c2ccccc2N(C)C)cn2c(-c3ccc(S(C)(=O)=O)cc3)cnc12`, the inhibition was 7.26%.
Work on `Cc1ccc(C)c(NC(=O)CSc2nc3[nH]ncc3c(=O)[nH]2)c1` yielded an inhibition of 6.04%.
Work on `Cc1c(Cl)cccc1NC(=O)CSc1nc2ncc(Cl)cc2[nH]1` yielded an inhibition of 18.2%.
For `CCNc1nc(-c2sc(NC(=O)C(C)(C)C)nc2C)c(-n2cc(-c3ccccc3)nn2)s1`, the inhibition was 60.9% (active).
With `O=C(Nc1ccc(Cc2ccncc2)cc1)c1cccc([N+](=O)[O-])c1` the inhibition was -10.2%.
For `COc1cc(C)c(C(=O)Oc2cc(C)c(C(=O)O)c(O)c2C)c(O)c1C`, the inhibition was 14.9%.
Compound `O=C(NC1CCCCC1)c1ccc([N+](=O)[O-])o1` has an inhibition of 24.6%.
For `CCCCc1c(O)nc(SCC(=O)Nc2ccc3c(c2)CCC3)[nH]c1=O`, the inhibition was 6.25%.
`Cc1cc(Br)ccc1NC(=O)CN1C(=O)CCC1=O` showed an inhibition of 7.63%.
In the case of `O=C(CN1C(=O)NC2(CCOc3ccccc32)C1=O)Nc1cccc([N+](=O)[O-])c1` (stereo not given), the inhibition is reported as 13.7%.
For `CC(=O)Nc1ccc(NC(=O)CSc2ccc(-c3ccc(-n4ccnc4)cc3)nn2)cc1`, the inhibition was 9.71%.
`Cc1ccc(NC(=O)CSc2ccc3c(c2)OCCO3)c(O)c1` showed an inhibition of 11.1%.
For `CCCOc1ccc(Cn2cnc3ccccc32)cc1`, the inhibition was 5.08%.
In the case of `Cc1ccc(NC(=O)c2ccc([N+](=O)[O-])o2)c(C)c1`, the inhibition is reported as 11.1%.
In the case of `Cc1nc2ccccc2n1/N=C/c1ccc([N+](=O)[O-])s1`, the inhibition is reported as 20.9%.
`CCOc1ccc(CCNC(=O)COC(=O)c2nc(Cl)ccc2Cl)cc1OCC` showed an inhibition of -2.83%.
Compound `CCNC(=S)N1CCN(c2nc(CC)nc3sc4c(c23)CCCC4)CC1` has an inhibition of 1.42%.
Work on `COc1ccc(C2(C)NC(=O)N(CC(=O)Nc3ccc(C)cc3Br)C2=O)cc1OC` (stereo not given) yielded an inhibition of 15.7%.
`Cc1c(C(=O)NC(C)c2ccncc2)oc2ccccc12` (stereo not given) gave an inhibition of -19.6%.
With `Cc1nnc(SCC(=O)Nc2ccc(N3CCN(S(C)(=O)=O)CC3)cc2)o1` the inhibition was -2.52%.
`CC(=O)Nc1ccc(C2=CC(=O)CC(C)(C)C2)cc1` showed an inhibition of 15.2%.
In the case of `COCC1CCCN(C(=O)c2cc(COc3ccc4ncccc4c3)on2)C1` (stereo not given), the inhibition is reported as 30.9% (active).
Compound `Cc1ccc(CNC(=O)CN2C(=O)NC3(CCCC3)C2=O)cc1` has an inhibition of 5.83%.
Work on `CCn1c(=S)sc2c(=O)n(CC(=O)Nc3ccc(Cl)cc3)c(C)nc21` yielded an inhibition of 6.76%.
In the case of `O=C(Nc1cccc(NC(=O)c2ccccc2Cl)c1)c1ccc([N+](=O)[O-])o1`, the inhibition is reported as 33.1% (active).
`Cc1nnc(SCC(=O)Nc2sc3c(c2C(N)=O)CCCC3)[nH]c1=O` showed an inhibition of 10.4%.

Molecular target: Nuclear receptor subfamily 5 group A member 2 (Homo sapiens) (UniProt O00482)
Sequence (O00482 whole entry, looked up): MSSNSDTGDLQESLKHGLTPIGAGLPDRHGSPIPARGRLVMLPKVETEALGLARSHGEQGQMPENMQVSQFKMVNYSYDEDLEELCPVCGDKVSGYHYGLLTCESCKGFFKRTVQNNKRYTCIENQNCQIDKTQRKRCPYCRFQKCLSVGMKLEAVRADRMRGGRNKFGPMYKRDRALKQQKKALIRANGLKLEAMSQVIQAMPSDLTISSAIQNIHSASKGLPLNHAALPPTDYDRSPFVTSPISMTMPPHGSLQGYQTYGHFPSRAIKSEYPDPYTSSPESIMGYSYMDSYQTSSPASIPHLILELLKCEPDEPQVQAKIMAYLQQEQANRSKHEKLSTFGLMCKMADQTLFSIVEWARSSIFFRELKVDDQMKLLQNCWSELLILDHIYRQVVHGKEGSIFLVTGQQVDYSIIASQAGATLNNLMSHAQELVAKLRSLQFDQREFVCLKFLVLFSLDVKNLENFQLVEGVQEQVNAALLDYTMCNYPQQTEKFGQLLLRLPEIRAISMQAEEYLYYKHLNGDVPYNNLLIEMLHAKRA
Assay: NR5A2 activity suppression in reporter cells – cell-based, luminescence, confirmation (AID 651613);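 also: HEK293T cells co-transfected with LRH-1 and StAR promoter luciferase reporter; 0% = vehicle wells and 100% = parental cells lacking receptor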
Details: cell-based LRH-1 luciferase reporter, inverse agonism; at 3.6 µM; hits give high values
For `Cc1ccc(S(=O)(=O)NCc2ccncc2)c(C)c1C`, the inhibition was 56.9% (active).
With `Nc1nc(-c2ccccc2)c(CCCOc2ccc(NC(=O)CBr)cc2)c(=O)[nH]1` the inhibition was 61.6% (active).
For `O=[N+]([O-])c1ccc(Sc2nnnn2-c2ccccc2)c(Cl)c1`, the inhibition was 25.6%.
In the case of `COc1ccnc(Oc2ccccc2)c1C(=O)N/C=N/OCc1ccccc1F`, the inhibition is reported as 56.9% (active).
Work on `CCC(c1nnnn1-c1c(C)cccc1C)N1CCN(c2ccc(C(F)(F)F)cc2[N+](=O)[O-])CC1` (stereo not given) yielded an inhibition of 18.6%.
In the case of `CCC(=O)Nc1nnc(SCC(=O)NCCc2ccc(OC)c(OC)c2)s1`, the inhibition is reported as 55.6% (active).
`COc1ccc(-c2cc3ccccc3oc2=O)cc1NC(=O)c1ccc([N+](=O)[O-])o1` showed an inhibition of 16%.
In the case of `CCc1cc(=O)oc2c(C)c(OCC(=O)NCCCN3CCOCC3)ccc12`, the inhibition is reported as 48.7% (active).
In the case of `CCCc1cc(=O)oc2cc(C)cc(OCC(=O)Nc3ccccn3)c12`, the inhibition is reported as 60.1% (active).
In the case of `NC(=O)c1oc2ccccc2c1NC(=O)c1ccc([N+](=O)[O-])o1`, the inhibition is reported as 67.6% (active).
In the case of `CCOC(=O)N1CCN(C(=O)CCl)CC1`, the inhibition is reported as 56% (active).
For `CN(C)c1ccc(C=c2c3ccccc3n3c2cc(-c2ccc(Cl)cc2)[n+]3C)cc1`, the inhibition was 102% (active).
In the case of `COc1ccc(NC(=O)CSc2ncnc3c2cnn3Cc2ccccc2)cc1`, the inhibition is reported as 49.6% (active).
Work on `COc1cc(C2c3cc4c(cc3OC(NNC(N)=S)C2C)OCO4)cc(OC)c1OC` (stereo not given) yielded an inhibition of 35.4%.
With `CC(=O)Nc1cc(-c2ccccc2N(C)C)cn2c(-c3ccc(S(C)(=O)=O)cc3)cnc12` the inhibition was 49.8% (active).
With `Cc1ccc(C)c(NC(=O)CSc2nc3[nH]ncc3c(=O)[nH]2)c1` the inhibition was 58.1% (active).
For `Cc1c(Cl)cccc1NC(=O)CSc1nc2ncc(Cl)cc2[nH]1`, the inhibition was 69% (active).
`CCNc1nc(-c2sc(NC(=O)C(C)(C)C)nc2C)c(-n2cc(-c3ccccc3)nn2)s1` gave an inhibition of 27.6%.
With `O=C(Nc1ccc(Cc2ccncc2)cc1)c1cccc([N+](=O)[O-])c1` the inhibition was 52.4% (active).
With `COc1cc(C)c(C(=O)Oc2cc(C)c(C(=O)O)c(O)c2C)c(O)c1C` the inhibition was 73.8% (active).
In the case of `O=C(NC1CCCCC1)c1ccc([N+](=O)[O-])o1`, the inhibition is reported as 54.9% (active).
Compound `CCCCc1c(O)nc(SCC(=O)Nc2ccc3c(c2)CCC3)[nH]c1=O` has an inhibition of 37.2%.
With `Cc1cc(Br)ccc1NC(=O)CN1C(=O)CCC1=O` the inhibition was 58.1% (active).
For `O=C(CN1C(=O)NC2(CCOc3ccccc32)C1=O)Nc1cccc([N+](=O)[O-])c1` (stereo not given), the inhibition was 58.6% (active).
In the case of `CC(=O)Nc1ccc(NC(=O)CSc2ccc(-c3ccc(-n4ccnc4)cc3)nn2)cc1`, the inhibition is reported as 52% (active).
In the case of `Cc1ccc(NC(=O)CSc2ccc3c(c2)OCCO3)c(O)c1`, the inhibition is reported as 54.6% (active).
In the case of `CCCOc1ccc(Cn2cnc3ccccc32)cc1`, the inhibition is reported as 54.6% (active).
For `Cc1ccc(NC(=O)c2ccc([N+](=O)[O-])o2)c(C)c1`, the inhibition was 54.7% (active).
With `Cc1nc2ccccc2n1/N=C/c1ccc([N+](=O)[O-])s1` the inhibition was 68.2% (active).
`CCOc1ccc(CCNC(=O)COC(=O)c2nc(Cl)ccc2Cl)cc1OCC` gave an inhibition of 39.2%.
For `CCNC(=S)N1CCN(c2nc(CC)nc3sc4c(c23)CCCC4)CC1`, the inhibition was 48.3% (active).
`COc1ccc(C2(C)NC(=O)N(CC(=O)Nc3ccc(C)cc3Br)C2=O)cc1OC` (stereo not given) showed an inhibition of 40.8%.
With `Cc1c(C(=O)NC(C)c2ccncc2)oc2ccccc12` (stereo not given) the inhibition was 44.2% (active).
For `Cc1nnc(SCC(=O)Nc2ccc(N3CCN(S(C)(=O)=O)CC3)cc2)o1`, the inhibition was 50.8% (active).
In the case of `CC(=O)Nc1ccc(C2=CC(=O)CC(C)(C)C2)cc1`, the inhibition is reported as 60.2% (active).
With `COCC1CCCN(C(=O)c2cc(COc3ccc4ncccc4c3)on2)C1` (stereo not given) the inhibition was 58.5% (active).
With `Cc1ccc(CNC(=O)CN2C(=O)NC3(CCCC3)C2=O)cc1` the inhibition was 33.5%.
For `CCn1c(=S)sc2c(=O)n(CC(=O)Nc3ccc(Cl)cc3)c(C)nc21`, the inhibition was 55.2% (active).
In the case of `O=C(Nc1cccc(NC(=O)c2ccccc2Cl)c1)c1ccc([N+](=O)[O-])o1`, the inhibition is reported as 58.8% (active).
In the case of `Cc1nnc(SCC(=O)Nc2sc3c(c2C(N)=O)CCCC3)[nH]c1=O`, the inhibition is reported as 46.6% (active).
